Experimental findings from PubChem BioAssay (NCATS) are described below.

The structures appear in SMILES notation. Inconclusive results are not listed. Entries that show only a call come without a potency. Calls of active or inactive are those of the source. Calls follow the shape of the dose curve; as a rule, active = well fitted activation curve with a large enough effect; inconclusive = small, poorly fitted or top-dose-only effect; inactive = no such curve, though single readings can be large or run the other way.

One test deals with Rap guanine nucleotide exchange factor 3 (Homo sapiens) (UniProt O95398). The test is described as follows: Confirmatory qHTS for agonist of cAMP-regulated guanine nucleotide exchange factor 3 (EPAC1) (AID 1645881).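 Also: EPAC1 catalysed release of BODIPY-GDP from Rap1B seen as fluorescence loss; nearly all actives have a fitted effect of over 75% in size.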 The conditions noted are these: EPAC1 Rap1B BODIPY-GDP exchange fluorescence; series mostly up to 154 µM. For orientation: In qHTS, concentration-response curves come from the screen itself.
Chain of Rap guanine nucleotide exchange factor 3 (Homo sapiens) (O95398 whole entry, looked up): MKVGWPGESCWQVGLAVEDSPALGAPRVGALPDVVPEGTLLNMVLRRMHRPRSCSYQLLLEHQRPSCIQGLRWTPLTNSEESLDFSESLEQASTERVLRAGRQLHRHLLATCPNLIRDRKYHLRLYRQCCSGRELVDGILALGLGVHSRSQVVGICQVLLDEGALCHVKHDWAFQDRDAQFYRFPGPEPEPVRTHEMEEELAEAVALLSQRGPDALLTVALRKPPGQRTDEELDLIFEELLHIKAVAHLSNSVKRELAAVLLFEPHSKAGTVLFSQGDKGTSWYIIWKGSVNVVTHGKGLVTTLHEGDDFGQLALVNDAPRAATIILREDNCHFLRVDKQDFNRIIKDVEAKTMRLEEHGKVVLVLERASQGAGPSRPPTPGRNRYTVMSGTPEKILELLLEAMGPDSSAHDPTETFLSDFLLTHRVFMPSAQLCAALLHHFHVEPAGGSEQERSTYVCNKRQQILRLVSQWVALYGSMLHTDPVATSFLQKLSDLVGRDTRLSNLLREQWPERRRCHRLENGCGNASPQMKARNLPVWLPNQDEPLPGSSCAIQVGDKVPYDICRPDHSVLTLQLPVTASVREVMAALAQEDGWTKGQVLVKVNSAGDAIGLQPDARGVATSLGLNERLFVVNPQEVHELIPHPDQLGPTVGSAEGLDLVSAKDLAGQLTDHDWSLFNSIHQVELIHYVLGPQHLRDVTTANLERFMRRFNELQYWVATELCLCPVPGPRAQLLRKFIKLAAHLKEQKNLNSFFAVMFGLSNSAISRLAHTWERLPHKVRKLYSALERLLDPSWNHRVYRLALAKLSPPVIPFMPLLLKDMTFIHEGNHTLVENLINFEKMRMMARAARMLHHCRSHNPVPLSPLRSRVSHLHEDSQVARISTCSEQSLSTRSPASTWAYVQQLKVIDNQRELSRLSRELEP
For `Cc1ccc(C(C)C)c(OCC(=O)NCC2(N3CCOCC3)CCCCC2)c1`, the Potency entry is “inactive”.

As to `CCCC1=C(C(=O)OCC)C(c2ccco2)C(C#N)=C(N)O1` (stereo not given), the Potency result was “inactive”.

For `CCc1ccccc1OCC(=O)NCC1COc2ccccc2O1` (stereo not given), the Potency entry is “inactive”.

Regarding `COc1cc(OC)cc(C(=O)Nc2ccc(NC(=O)c3ccco3)c(Cl)c2)c1`, the Potency entry was “inactive”.

Consider `COc1ccccc1[C@]1(C)ON(c2ccccc2C(F)(F)F)C1=O`, for which the Potency result was “inactive”.

Consider `CCCOc1ccc(/C=C2/C(=O)ON=C2C)cc1Cl`, for which the Potency entry was “inactive”.

As to `Oc1ccc(-c2nc(-c3ccc(O)c(O)c3)cs2)cc1`, the Potency result was “inactive”.

Regarding `O=C(NC1CCCCC1)C(c1ccc(-c2ccccc2)cc1)n1c(=O)c(-c2ccco2)nc2ccccc21` (stereo not given), the Potency result is “inactive”.

As for `COC(=O)CC1(C(=O)OC)Oc2ccc(Br)cc2C(=O)N1c1cccc(Cl)c1Cl` (stereo not given), the Potency result was “inactive”.

For the compound `Cc1ccn2c(=O)nc(SCC(=O)Nc3ccc4c(c3)OCO4)nc2c1`, the Potency result is “inactive”.

`CCOc1ccccc1NC(=O)CN1C(=O)COc2ccc(S(=O)(=O)NC3CCCC3)cc21`: the Potency entry is “inactive”.

In the case of `Cc1cccc([C@H]2[C@@H]3C=CCC[C@@H]3C(=O)N2Cc2ccccc2)c1`, the Potency result was “inactive”.

Take `C=CCOC(=O)C1=C(C)NC(C)=C(C(=O)OCC=C)C1c1ccco1`: the Potency entry was “inactive”.

For `O=C(N/N=C/c1c(O)ccc2ccccc12)c1[nH]ncc1Br`, the Potency result is “inactive”.

Regarding `O=[N+]([O-])c1cc(Br)ccc1NS(=O)(=O)c1ccccc1`, the Potency entry was “inactive”.

For `Clc1ccc(C(c2ccccc2)c2c[nH]c3ccccc23)s1` (stereo not given), the Potency entry is “inactive”.

For `CC(C)CCn1c(Oc2ccccc2Cl)nc2c1c(=O)n(C)c(=O)n2C`, the Potency entry is “inactive”.

For `O=C1CS(=O)(=O)N(Cc2cccc(F)c2)c2ccc(Br)cc21`, the Potency entry is “inactive”.

For the compound `O=C1C(Cl)=C(NCCc2ccccc2)C(=O)c2ccccc21`, the Potency result is “inactive”.

For the compound `Cc1ccc(C(=O)c2cn(Cc3cccc(F)c3)c3nc(C)ccc3c2=O)cc1`, the Potency entry was “inactive”.

For `Cc1cc(CSc2ccc(Cl)cc2)ccc1N`, the Potency result is “inactive”.

Turning to `CN1CCN(c2cc(N3CCN(C(=O)c4ccco4)CC3)c3c4c(onc24)-c2ccccc2C3=O)CC1`, the Potency entry is “inactive”.

In the case of `Cc1cccn2c(=O)c3cc(C#N)c(=NC(=O)c4ccccc4)n(Cc4ccco4)c3nc12`, the Potency result was “inactive”.

Take `Cc1ccc(-n2nc3ccc(NC(=O)/C=C/c4ccco4)cc3n2)cc1C`: the Potency entry was “inactive”.

For `COc1ccc(OC)c(CNC(=O)CCCc2cn(C)c3ccccc23)c1`, the Potency entry was “inactive”.

Consider `Cc1ccc(NC(=O)CN2C(=O)S/C(=C\c3cccn3-c3cccc(C(=O)O)c3)C2=O)cc1C`, for which the Potency result is “inactive”.

As for `Cc1nnc(SCC(=O)NCc2ccccc2F)c2nn(-c3ccc(Cl)cc3)c(C)c12`, the Potency result is “inactive”.

In the case of `COc1ccccc1Nc1cc2cc(Br)ccc2c(=O)[nH]1`, the Potency entry was “inactive”.

In the case of `CCC(CO)n1c(SCc2cc([N+](=O)[O-])cc3c2OCOC3)nc2ccccc2c1=O` (stereo not given), the Potency result was “inactive”.

On to `COc1ccc(OCc2nc3ccccc3n2C(C)c2ccccc2)cc1` (stereo not given), for which the Potency result is “inactive”.

With `O=C(NCCCN1CCOCC1)c1ccc2c(c1)N(Cc1cccc(Cl)c1)C(=O)c1ccccc1S2`, the Potency result was “inactive”.

For `OCCCNc1ncnc2oc(-c3ccccc3)c(-c3ccccc3)c12`, the Potency result was “inactive”.

On to `COc1ccc(OC)c(Nc2cc3ccccc3c(=O)[nH]2)c1`, for which the Potency result was “inactive”.

In the case of `O=C(CSc1nnc(-c2cnccn2)n1Cc1ccco1)c1ccc(Cl)cc1`, the Potency result is “inactive”.

As to `CCCS(=O)(=O)c1c(S(=O)(=O)CCC)c2cnccn2c1C(=O)c1ccc(CC)cc1`, the Potency result is “inactive”.

With `Cc1ccc(N(Cc2ccc([N+](=O)[O-])cc2)C(=O)c2ccco2)cc1`, the Potency entry was “inactive”.

Consider `CC(=O)C(=Cc1ccc(Cl)cc1)C(=O)c1ccccc1`, for which the Potency entry is “inactive”.

For the compound `O=C(Nc1cccc(S(=O)(=O)NC2=NCCCCC2)c1)c1cc(-c2ccc(Cl)cc2)nc2ccccc12`, the Potency result was “inactive”.

As for `O=C(NNC(=O)c1ccccc1F)c1cccc(-n2cccc2)c1`, the Potency entry is “inactive”.

As for `O=S(=O)(NCC(c1cccnc1)N1CCN(c2ccccc2F)CC1)c1cccs1` (stereo not given), the Potency result was “inactive”.

The target of another test is Rap guanine nucleotide exchange factor 4 (Homo sapiens) (UniProt Q8WZA2). The test is described as follows: Confirmatory qHTS for agonist of cAMP-regulated guanine nucleotide exchange factor 4 (EPAC2) (AID 1645884).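 Also: nucleotide exchange releases bodipy-GDP from Rap1 and this lowers its fluorescence; nearly all actives have a fitted effect of over 65% in size.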 The conditions noted are these: EPAC2 GEF activity, Rap1B-BODIPY-GDP fluorescence; series mostly up to 154 µM.
Chain of Rap guanine nucleotide exchange factor 4 (Homo sapiens) (Q8WZA2 whole entry, looked up): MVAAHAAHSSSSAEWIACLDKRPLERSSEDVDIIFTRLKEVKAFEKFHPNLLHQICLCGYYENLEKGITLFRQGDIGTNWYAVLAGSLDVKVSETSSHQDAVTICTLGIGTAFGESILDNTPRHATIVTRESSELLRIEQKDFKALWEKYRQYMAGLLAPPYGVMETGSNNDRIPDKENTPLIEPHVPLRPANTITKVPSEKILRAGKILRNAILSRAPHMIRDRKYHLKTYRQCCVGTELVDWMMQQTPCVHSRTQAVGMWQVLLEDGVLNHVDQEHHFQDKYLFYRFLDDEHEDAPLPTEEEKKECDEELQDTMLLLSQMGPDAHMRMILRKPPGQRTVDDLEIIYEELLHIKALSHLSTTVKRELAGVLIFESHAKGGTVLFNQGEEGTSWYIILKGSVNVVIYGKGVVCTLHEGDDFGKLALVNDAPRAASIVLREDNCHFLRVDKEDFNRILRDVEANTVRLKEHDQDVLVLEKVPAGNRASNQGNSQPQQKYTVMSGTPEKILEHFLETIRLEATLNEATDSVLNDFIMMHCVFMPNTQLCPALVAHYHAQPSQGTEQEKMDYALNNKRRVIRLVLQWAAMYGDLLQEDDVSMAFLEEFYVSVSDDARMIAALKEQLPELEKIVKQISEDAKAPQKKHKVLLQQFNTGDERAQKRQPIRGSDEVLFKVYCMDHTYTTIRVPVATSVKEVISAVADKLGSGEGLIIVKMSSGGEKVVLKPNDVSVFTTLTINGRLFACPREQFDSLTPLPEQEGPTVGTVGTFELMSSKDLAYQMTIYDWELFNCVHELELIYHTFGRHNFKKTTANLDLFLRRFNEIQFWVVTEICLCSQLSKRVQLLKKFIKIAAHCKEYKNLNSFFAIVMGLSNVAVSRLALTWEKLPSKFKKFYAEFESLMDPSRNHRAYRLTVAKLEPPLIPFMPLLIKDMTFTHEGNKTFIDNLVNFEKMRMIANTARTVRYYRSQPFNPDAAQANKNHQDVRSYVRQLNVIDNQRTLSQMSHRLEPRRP
In the case of `Cc1ccc(C(C)C)c(OCC(=O)NCC2(N3CCOCC3)CCCCC2)c1`, the Potency result was “inactive”.

`CCCC1=C(C(=O)OCC)C(c2ccco2)C(C#N)=C(N)O1` (stereo not given): the activation is 2.29% [at 17.1 µM, percent relative to cAMP agonist control] (inactive).

As to `CCc1ccccc1OCC(=O)NCC1COc2ccccc2O1` (stereo not given), the Potency result is “inactive”.

Consider `COc1cc(OC)cc(C(=O)Nc2ccc(NC(=O)c3ccco3)c(Cl)c2)c1`, for which the Potency result is “inactive”.

With `COc1ccccc1[C@]1(C)ON(c2ccccc2C(F)(F)F)C1=O`, the Potency result was “inactive”.

As for `CCCOc1ccc(/C=C2/C(=O)ON=C2C)cc1Cl`, the Potency entry is “inactive”.

On to `Oc1ccc(-c2nc(-c3ccc(O)c(O)c3)cs2)cc1`, for which the Potency entry is “inactive”.

Take `O=C(NC1CCCCC1)C(c1ccc(-c2ccccc2)cc1)n1c(=O)c(-c2ccco2)nc2ccccc21` (stereo not given): the Potency entry was “inactive”.

For the compound `COC(=O)CC1(C(=O)OC)Oc2ccc(Br)cc2C(=O)N1c1cccc(Cl)c1Cl` (stereo not given), the Potency result is “inactive”.

On to `Cc1ccn2c(=O)nc(SCC(=O)Nc3ccc4c(c3)OCO4)nc2c1`, for which the Potency entry is “inactive”.

Turning to `CCOc1ccccc1NC(=O)CN1C(=O)COc2ccc(S(=O)(=O)NC3CCCC3)cc21`, the Potency entry was “inactive”.

`Cc1cccc([C@H]2[C@@H]3C=CCC[C@@H]3C(=O)N2Cc2ccccc2)c1`: the Potency result is “inactive”.

Turning to `C=CCOC(=O)C1=C(C)NC(C)=C(C(=O)OCC=C)C1c1ccco1`, the activation was 7.19% [at 17.1 µM, percent relative to cAMP agonist control] (inactive).

`O=C(N/N=C/c1c(O)ccc2ccccc12)c1[nH]ncc1Br`: the Potency result is “inactive”.

With `O=[N+]([O-])c1cc(Br)ccc1NS(=O)(=O)c1ccccc1`, the activation is -2.03% [at 17.1 µM, percent relative to cAMP agonist control] (inactive).

Turning to `Clc1ccc(C(c2ccccc2)c2c[nH]c3ccccc23)s1` (stereo not given), the Potency result is “inactive”.

Turning to `CC(C)CCn1c(Oc2ccccc2Cl)nc2c1c(=O)n(C)c(=O)n2C`, the Potency result was “inactive”.

Regarding `O=C1CS(=O)(=O)N(Cc2cccc(F)c2)c2ccc(Br)cc21`, the Potency result was “inactive”.

In the case of `O=C1C(Cl)=C(NCCc2ccccc2)C(=O)c2ccccc21`, the Potency entry was “inactive”.

Take `Cc1ccc(C(=O)c2cn(Cc3cccc(F)c3)c3nc(C)ccc3c2=O)cc1`: the Potency entry is “inactive”.

Consider `Cc1cc(CSc2ccc(Cl)cc2)ccc1N`, for which the Potency result is “inactive”.

As to `CN1CCN(c2cc(N3CCN(C(=O)c4ccco4)CC3)c3c4c(onc24)-c2ccccc2C3=O)CC1`, the Potency result is “inactive”.

Regarding `Cc1cccn2c(=O)c3cc(C#N)c(=NC(=O)c4ccccc4)n(Cc4ccco4)c3nc12`, the activation is 11% [at 17.1 µM, percent relative to cAMP agonist control] (inactive).

`Cc1ccc(-n2nc3ccc(NC(=O)/C=C/c4ccco4)cc3n2)cc1C`: the Potency result was “inactive”.

On to `COc1ccc(OC)c(CNC(=O)CCCc2cn(C)c3ccccc23)c1`, for which the Potency result is “inactive”.

As for `Cc1ccc(NC(=O)CN2C(=O)S/C(=C\c3cccn3-c3cccc(C(=O)O)c3)C2=O)cc1C`, the activation was 3.81% [at 17.1 µM, percent relative to cAMP agonist control] (inactive).

For `Cc1nnc(SCC(=O)NCc2ccccc2F)c2nn(-c3ccc(Cl)cc3)c(C)c12`, the Potency result is “inactive”.

With `COc1ccccc1Nc1cc2cc(Br)ccc2c(=O)[nH]1`, the Potency result is “inactive”.

As to `CCC(CO)n1c(SCc2cc([N+](=O)[O-])cc3c2OCOC3)nc2ccccc2c1=O` (stereo not given), the activation was 10.3% [at 17.1 µM, percent relative to cAMP agonist control] (inactive).

Consider `COc1ccc(OCc2nc3ccccc3n2C(C)c2ccccc2)cc1` (stereo not given), for which the Potency entry is “inactive”.

Take `O=C(NCCCN1CCOCC1)c1ccc2c(c1)N(Cc1cccc(Cl)c1)C(=O)c1ccccc1S2`: the Potency entry is “inactive”.

`OCCCNc1ncnc2oc(-c3ccccc3)c(-c3ccccc3)c12`: the activation is 0.534% [at 17.1 µM, percent relative to cAMP agonist control] (inactive).

As for `COc1ccc(OC)c(Nc2cc3ccccc3c(=O)[nH]2)c1`, the Potency entry is “inactive”.

Consider `O=C(CSc1nnc(-c2cnccn2)n1Cc1ccco1)c1ccc(Cl)cc1`, for which the Potency entry is “inactive”.

As for `CCCS(=O)(=O)c1c(S(=O)(=O)CCC)c2cnccn2c1C(=O)c1ccc(CC)cc1`, the activation was 12.5% [at 17.1 µM, percent relative to cAMP agonist control] (inactive).

In the case of `Cc1ccc(N(Cc2ccc([N+](=O)[O-])cc2)C(=O)c2ccco2)cc1`, the Potency result is “inactive”.

In the case of `CC(=O)C(=Cc1ccc(Cl)cc1)C(=O)c1ccccc1`, the Potency entry was “inactive”.

Take `O=C(Nc1cccc(S(=O)(=O)NC2=NCCCCC2)c1)c1cc(-c2ccc(Cl)cc2)nc2ccccc12`: the Potency entry was “inactive”.

With `O=C(NNC(=O)c1ccccc1F)c1cccc(-n2cccc2)c1`, the Potency result was “inactive”.

As to `O=S(=O)(NCC(c1cccnc1)N1CCN(c2ccccc2F)CC1)c1cccs1` (stereo not given), the activation is 0% [at 17.1 µM, percent relative to cAMP agonist control] (inactive).
